Test [1] concerns PRMT1 (protein arginine N-methyltransferase 1). Nature of the test: small molecules binding arginine methyltransferase PRMT1 – biochemical, small-molecule microarray, 635 nm fluorescence, primary screen (AID 1088).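 Also: binding of Prmt1 protein to compounds spotted on small-molecule microarray slides.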 Particulars: higher = more signal.
The nature of test [2]: growth effects on S. cerevisiae YJM789 – YJM789 clinical isolate, OD600, 24 h, basal, primary screen (AID 1089).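 Also: growth of clinical yeast isolate S. cerevisiae YJM 789 seeded 1000 cells per well; test concentration not given here.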 As to conditions: higher = more signal, called active from +8 up or from −8 down.
The nature of test [3]: S. pombe growth modifiers, basal conditions – strain 972, OD600, 24 h, no modulator, primary screen (AID 1090).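 Also: basal condition with compound alone and no growth modifier present; test concentration not given here.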 Particulars: S. pombe 972 growth, higher = more signal, called active from +8 up or from −8 down.
A short description of test [4]: budding yeast growth modifiers under rapamycin – strain BY4716, OD600, 96 h, primary screen (AID 1091). Also: test concentration not given here. As to conditions: S. cerevisiae BY4716 + rapamycin, higher = more signal, called active from +8 up or from −8 down.
Test [5] addresses Torsin-1A-interacting protein 2 (Homo sapiens) (UniProt Q8NFQ8). Nature of the test: small molecules binding lysate-expressed LULL1 – cell lysate, human LULL1 lysate, 635/667 nm fluorescence, primary screen (AID 1092).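 Also: probe is lysate of COS7 cells overexpressing human LULL1; score merges per-feature 667 nm fluorescence with signal-to-noise.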 Particulars: small-molecule microarray, hLULL1 lysate binding, 635 nm fluorescence; higher = more signal.
Test [6] in a line: optical density change of DRC41 E. coli – strain DRC41, OD650, 24 h, E. coli filamentation project, primary screen (AID 1093).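 Also: MC1000 strain lacking acrAB efflux and sulA so SOS filamentation is blocked; test concentration not given here.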 Particulars: E. coli DRC41 growth, higher = more signal, called active from +8 up or from −8 down.
Test [7] is described as follows: probe aLefty2 binding to arrayed compounds – biochemical, biotinylated probe, 635/667 nm fluorescence, primary screen (AID 1094).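 Also: score merges spot fluorescence near 667 nm with spot signal-to-noise ratio.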 As to conditions: small-molecule microarray, higher = more signal.
In test [8] the test system is Noggin (protein binding on small-molecule microarray). In words: small molecules binding Noggin protein – biochemical, 635/667 nm fluorescence, primary screen (AID 1095).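 Also: score merges 667 nm feature fluorescence with signal to noise over triplicate slides.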 As to conditions: 635 nm fluorescence, higher = more signal.
For test [9], the target named is Neurogenic locus notch homolog protein 3 (Homo sapiens) (UniProt Q9UM47). Nature of the test: small molecules binding NOTCH3 protein – biochemical, 635/667 nm fluorescence, primary screen (AID 1096). Particulars: small-molecule microarray, 635 nm fluorescence, higher = more signal.
Neurogenic locus notch homolog protein 3 (Homo sapiens), sequence (Q9UM47 whole entry, looked up): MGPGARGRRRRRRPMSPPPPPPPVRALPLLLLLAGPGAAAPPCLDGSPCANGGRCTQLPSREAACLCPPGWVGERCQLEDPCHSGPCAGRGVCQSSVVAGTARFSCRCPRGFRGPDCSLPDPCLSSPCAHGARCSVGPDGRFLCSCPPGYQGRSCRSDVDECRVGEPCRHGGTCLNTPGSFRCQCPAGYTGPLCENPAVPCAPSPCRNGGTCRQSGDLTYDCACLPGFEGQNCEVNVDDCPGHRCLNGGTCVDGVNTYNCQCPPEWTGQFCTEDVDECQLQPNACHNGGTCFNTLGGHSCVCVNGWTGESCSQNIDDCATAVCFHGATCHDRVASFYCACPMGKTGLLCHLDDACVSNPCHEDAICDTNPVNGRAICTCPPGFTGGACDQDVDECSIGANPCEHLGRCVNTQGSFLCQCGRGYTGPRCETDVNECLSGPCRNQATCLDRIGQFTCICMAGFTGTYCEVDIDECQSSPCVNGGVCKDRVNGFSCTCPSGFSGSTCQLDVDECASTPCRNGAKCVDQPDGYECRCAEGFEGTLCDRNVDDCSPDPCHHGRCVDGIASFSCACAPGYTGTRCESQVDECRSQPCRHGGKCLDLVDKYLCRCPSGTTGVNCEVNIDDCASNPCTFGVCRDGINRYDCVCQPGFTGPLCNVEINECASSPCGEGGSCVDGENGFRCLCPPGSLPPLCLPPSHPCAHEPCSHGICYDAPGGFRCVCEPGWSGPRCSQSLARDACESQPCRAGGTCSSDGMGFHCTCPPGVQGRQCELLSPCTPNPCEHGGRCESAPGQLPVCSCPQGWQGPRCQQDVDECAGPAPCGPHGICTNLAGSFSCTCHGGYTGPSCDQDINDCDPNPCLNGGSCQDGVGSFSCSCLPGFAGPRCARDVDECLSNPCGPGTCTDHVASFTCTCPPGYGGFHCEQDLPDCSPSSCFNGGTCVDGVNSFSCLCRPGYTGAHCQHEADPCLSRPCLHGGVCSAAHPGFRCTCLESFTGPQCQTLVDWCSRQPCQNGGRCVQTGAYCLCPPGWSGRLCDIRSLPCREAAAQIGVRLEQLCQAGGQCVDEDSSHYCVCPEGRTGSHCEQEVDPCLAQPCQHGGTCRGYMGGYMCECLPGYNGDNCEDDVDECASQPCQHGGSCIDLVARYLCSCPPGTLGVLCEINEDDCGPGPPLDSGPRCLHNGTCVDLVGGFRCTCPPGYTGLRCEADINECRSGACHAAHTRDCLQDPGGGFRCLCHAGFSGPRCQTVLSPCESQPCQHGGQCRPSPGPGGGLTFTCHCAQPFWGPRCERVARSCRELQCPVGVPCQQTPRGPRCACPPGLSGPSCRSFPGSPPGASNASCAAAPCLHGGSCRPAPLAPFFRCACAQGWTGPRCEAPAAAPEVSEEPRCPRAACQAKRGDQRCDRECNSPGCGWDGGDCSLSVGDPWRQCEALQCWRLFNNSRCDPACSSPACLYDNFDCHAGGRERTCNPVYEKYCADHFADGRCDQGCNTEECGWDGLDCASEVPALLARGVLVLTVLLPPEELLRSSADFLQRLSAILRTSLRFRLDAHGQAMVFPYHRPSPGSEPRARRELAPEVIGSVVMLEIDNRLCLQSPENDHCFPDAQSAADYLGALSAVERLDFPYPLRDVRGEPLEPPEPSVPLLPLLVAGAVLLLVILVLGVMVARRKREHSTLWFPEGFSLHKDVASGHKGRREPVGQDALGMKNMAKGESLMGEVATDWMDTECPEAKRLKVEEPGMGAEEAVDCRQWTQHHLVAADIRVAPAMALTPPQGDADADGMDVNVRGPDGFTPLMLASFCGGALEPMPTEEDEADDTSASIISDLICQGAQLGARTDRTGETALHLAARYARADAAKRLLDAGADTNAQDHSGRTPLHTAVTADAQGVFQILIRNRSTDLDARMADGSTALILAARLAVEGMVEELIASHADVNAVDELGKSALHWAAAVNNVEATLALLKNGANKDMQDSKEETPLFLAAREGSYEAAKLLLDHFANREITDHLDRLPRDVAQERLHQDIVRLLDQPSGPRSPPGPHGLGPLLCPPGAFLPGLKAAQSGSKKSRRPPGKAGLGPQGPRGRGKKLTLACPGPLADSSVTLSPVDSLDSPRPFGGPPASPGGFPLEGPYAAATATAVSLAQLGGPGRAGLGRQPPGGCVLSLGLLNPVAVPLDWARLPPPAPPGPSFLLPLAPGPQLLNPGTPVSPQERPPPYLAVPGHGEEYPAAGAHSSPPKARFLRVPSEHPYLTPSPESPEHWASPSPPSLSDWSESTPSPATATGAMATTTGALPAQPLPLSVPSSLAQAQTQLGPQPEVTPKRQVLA
Test [10] in a line: probe aEGFR binding to arrayed compounds – biochemical, biotinylated probe, 635/667 nm fluorescence, primary screen (AID 1097).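 Also: probe is a biotinylated anti-EGFR antibody binding compounds printed on slides; score combines fluorescence near 667 nm and signal to noise of each spot.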 Particulars: small-molecule microarray, higher = more signal.
In test [11] the test system is Plasmodium falciparum Sir2 (PF13_0152, Sir2A). In words: Plasmodium falciparum Sir2A binding compounds – biochemical, small-molecule microarray, 635 nm fluorescence, primary screen (AID 1098).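 Also: score merges spot fluorescence intensity with its signal-to-noise ratio.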 As to conditions: fluorescence 635 nm, higher = more signal.
Test [12] can be described thus: probe aDKK1 binding to arrayed compounds – biochemical, biotinylated probe, 635/667 nm fluorescence, primary screen (AID 1099).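 Also: score merges 667nm spot fluorescence with signal to noise across triplicate slides; reference of the scale not given here.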 Particulars: small-molecule microarray, higher = more signal.
Test [13] can be described thus: probe aCHRDL2 binding to arrayed compounds – biochemical, biotinylated probe, 635/667 nm fluorescence, primary screen (AID 1100). Particulars: small-molecule microarray, higher = more signal.
Test [14] can be described thus: change in splice reporter luminescence, either direction, cell-based, HEK293, spliceosome inhibition project, primary screen (AID 1101).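 Also: HEK293 cells carrying a splicing-competent luciferase reporter gene; test concentration not given here.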 Particulars: HEK293 splicing luciferase reporter, 24 h, higher = more signal, called active from +8 up or from −8 down.
For test [15], the target named is Fibroblast growth factor 10 (Homo sapiens) (UniProt O15520). Nature of the test: compounds binding fibroblast growth factor 10 – biochemical, small-molecule microarray, 635 nm fluorescence, primary screen (AID 1102). As to conditions: FGF10 binding, fluorescence 635 nm, higher = more signal.
Fibroblast growth factor 10 (Homo sapiens), sequence (O15520 whole entry, looked up): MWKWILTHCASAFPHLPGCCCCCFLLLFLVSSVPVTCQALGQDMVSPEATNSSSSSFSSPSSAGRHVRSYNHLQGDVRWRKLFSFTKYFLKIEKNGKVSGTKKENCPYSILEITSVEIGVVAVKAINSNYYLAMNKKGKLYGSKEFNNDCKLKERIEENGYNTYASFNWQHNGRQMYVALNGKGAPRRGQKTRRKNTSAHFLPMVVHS
The test system of test [16] is glycogen synthase kinase-3 (GSK3A per assay name; protocol says GSK3B). Nature of the test: compounds binding glycogen synthase kinase-3 – biochemical, small-molecule microarray, 635 nm fluorescence, GSK3A, primary screen (AID 1103). Also: the record names both GSK3A and GSK3B. As to conditions: fluorescence 635 nm, higher = more signal.
Test [17] has as its target Epidermal growth factor receptor (Homo sapiens) (UniProt P00533). Nature of the test: compounds binding epidermal growth factor receptor – biochemical, small-molecule microarray, 635 nm fluorescence, primary screen (AID 1104).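 Also: score merges 667 nm emission intensity with spot signal to noise over triplicate slides.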 As to conditions: EGFR binding, higher = more signal.
In test [18] the target is Follistatin-related protein 3 (Homo sapiens) (UniProt O95633). In words: compounds binding follistatin-related protein 3 – biochemical, small-molecule microarray, 635 nm fluorescence, primary screen (AID 1105).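 Also: score merges emission near 667 nm and signal to noise per printed spot across three slides.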 As to conditions: FSTL3 binding, higher = more signal.
Follistatin-related protein 3 (Homo sapiens), sequence (O95633 whole entry, looked up): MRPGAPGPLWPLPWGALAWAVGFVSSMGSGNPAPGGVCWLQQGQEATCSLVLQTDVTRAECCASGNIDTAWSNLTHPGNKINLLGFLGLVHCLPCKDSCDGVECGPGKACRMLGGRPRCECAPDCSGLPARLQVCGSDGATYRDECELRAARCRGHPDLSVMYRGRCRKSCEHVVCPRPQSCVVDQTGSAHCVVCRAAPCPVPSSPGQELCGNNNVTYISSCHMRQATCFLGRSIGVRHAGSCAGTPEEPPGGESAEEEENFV
Test [19] concerns the target Dickkopf-related protein 1 (Homo sapiens) (UniProt O94907). Nature of the test: small molecules binding DKK1 protein – biochemical, small-molecule microarray, 635 nm fluorescence scan, primary screen (AID 1106).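 Also: score merges emission near 667 nm with signal to noise over three replicate slides.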 Particulars: higher = more signal.
The test system of test [20] is Inhibin beta A chain (activin A). Nature of the test: small molecules binding activin A – biochemical, small-molecule microarray, 635 nm fluorescence scan, primary screen (AID 1107).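 Also: mouse activin A protein probed at 4.33 µg/mL on printed slides; score merges bound-protein fluorescence near 667 nm with spot signal-to-noise.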 As to conditions: INHBA, higher = more signal.

Structures are written as SMILES. Active and inactive are the calls of the source.

Torsin-1A-interacting protein 2 (Homo sapiens), sequence (Q8NFQ8 whole entry, looked up): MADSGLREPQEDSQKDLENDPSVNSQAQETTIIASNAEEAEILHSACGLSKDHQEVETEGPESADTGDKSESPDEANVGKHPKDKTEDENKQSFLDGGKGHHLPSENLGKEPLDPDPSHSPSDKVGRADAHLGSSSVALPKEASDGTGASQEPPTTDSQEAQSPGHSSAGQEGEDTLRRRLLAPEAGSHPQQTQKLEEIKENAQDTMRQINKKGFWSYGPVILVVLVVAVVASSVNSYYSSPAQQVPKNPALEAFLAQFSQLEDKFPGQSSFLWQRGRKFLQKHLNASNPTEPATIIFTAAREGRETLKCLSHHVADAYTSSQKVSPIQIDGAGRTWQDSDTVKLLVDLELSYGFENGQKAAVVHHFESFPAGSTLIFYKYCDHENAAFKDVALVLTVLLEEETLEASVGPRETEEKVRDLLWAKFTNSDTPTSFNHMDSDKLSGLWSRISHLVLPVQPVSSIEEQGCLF
Epidermal growth factor receptor (Homo sapiens), sequence (P00533 whole entry, looked up): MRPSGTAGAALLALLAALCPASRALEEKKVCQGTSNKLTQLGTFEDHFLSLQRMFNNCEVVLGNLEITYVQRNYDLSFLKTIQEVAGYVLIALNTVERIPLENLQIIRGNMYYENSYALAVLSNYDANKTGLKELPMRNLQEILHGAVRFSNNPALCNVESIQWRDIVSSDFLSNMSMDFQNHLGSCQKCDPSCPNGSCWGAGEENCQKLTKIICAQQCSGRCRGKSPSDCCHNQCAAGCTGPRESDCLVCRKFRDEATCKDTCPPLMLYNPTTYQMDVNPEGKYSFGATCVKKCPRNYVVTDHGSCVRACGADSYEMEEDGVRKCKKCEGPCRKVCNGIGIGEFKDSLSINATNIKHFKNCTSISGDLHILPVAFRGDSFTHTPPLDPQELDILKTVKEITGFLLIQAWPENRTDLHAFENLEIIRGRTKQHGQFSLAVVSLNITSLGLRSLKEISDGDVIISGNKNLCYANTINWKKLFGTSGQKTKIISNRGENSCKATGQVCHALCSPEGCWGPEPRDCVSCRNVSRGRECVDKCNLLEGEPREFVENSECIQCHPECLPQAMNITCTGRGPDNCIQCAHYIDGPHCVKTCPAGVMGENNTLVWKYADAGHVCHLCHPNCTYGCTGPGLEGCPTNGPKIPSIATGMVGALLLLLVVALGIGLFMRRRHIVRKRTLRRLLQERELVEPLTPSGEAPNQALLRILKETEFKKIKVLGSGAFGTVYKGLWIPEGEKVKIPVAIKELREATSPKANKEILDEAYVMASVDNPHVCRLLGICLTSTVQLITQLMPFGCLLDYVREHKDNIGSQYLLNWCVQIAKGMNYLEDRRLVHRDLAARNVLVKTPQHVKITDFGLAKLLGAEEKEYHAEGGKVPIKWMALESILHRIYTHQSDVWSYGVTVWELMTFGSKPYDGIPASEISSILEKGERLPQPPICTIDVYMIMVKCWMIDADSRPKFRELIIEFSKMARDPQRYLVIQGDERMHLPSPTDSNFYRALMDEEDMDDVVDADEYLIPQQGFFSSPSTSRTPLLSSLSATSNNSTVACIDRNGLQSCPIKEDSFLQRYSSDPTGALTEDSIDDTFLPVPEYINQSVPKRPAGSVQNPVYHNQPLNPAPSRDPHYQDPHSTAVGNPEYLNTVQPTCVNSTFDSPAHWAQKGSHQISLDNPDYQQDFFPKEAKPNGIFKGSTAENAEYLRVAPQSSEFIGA
Dickkopf-related protein 1 (Homo sapiens), sequence (O94907 whole entry, looked up): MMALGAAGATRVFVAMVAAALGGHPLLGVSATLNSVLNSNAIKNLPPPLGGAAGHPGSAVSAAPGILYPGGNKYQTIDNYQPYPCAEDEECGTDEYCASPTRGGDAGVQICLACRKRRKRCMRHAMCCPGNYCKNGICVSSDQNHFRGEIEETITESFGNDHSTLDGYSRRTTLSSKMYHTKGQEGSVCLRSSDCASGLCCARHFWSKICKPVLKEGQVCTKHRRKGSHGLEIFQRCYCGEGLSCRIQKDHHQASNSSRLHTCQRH

As to `CCOC(=O)[C@H](Cc1ccccc1)NC(=O)CCC1CC(OC(=O)NCCc2ccc(F)cc2)CC2(CCCC(COC(=O)NCCOC)O2)O1` (stereo not given in full), the composite z-score is 1.46 in test [1]; 1.73 in test [5]; -0.147 in test [7]; 0.325 in test [8]; 0.796 in test [9]; 0.153 in [10]. Moreover, the composite z-score in [11] is 0.637; in test [12], 0.765; in test [13], -0.504; in test [15], 0.984; in test [16], 0.614; in test [17], 0.856. The figures for the composite z-score in test [18], in test [19] and in test [20] were 0.969, 1.13 and 0.163, respectively. In addition, the z-score in [2] is 0.197 (inactive); in [3], 0.143 (inactive); in [4] it was -0.16 (inactive); in test [6] it was 0.769 (inactive); in test [14] it was 0.371 (inactive).
As for `COC(=O)[C@H](C)NC(=O)CCC1CC(OC(=O)NCCc2ccc(F)cc2)CC2(CCCC(COC(=O)NCc3cccc(C(F)(F)F)c3)O2)O1` (stereo not given in full), the composite z-score in test [1] was 0.292; in test [5] it was 1.79; in test [7], -0.0668; in test [8], 1.01; in test [9] it was 0.581; in test [10], -0.0647. Moreover, the composite z-score in [11] was 0.185; in [12] it was -0.528; in [13], -0.623; in [15], 0.951; in test [16], 0.359; in [17], 0.873. Moreover, the composite z-score in test [18] was 1.31; in [19] it was 1.41; in test [20], 0.0622. Moreover, the z-score is -0.207 (inactive) in test [2]; 1.18 (inactive) in [3]; 0.52 (inactive) in test [4]; 0.723 (inactive) in test [6]; 0.249 (inactive) in test [14].
For `CO[C@H]1COC(=O)CC=C[C@@H](C)[C@H](NS(=O)(=O)c2ccc(C)cc2)COC(=O)CCC[C@@H]1C`, the composite z-score in [1] is 1.1; in [5], -0.401; in test [7], -0.122; in test [8], 0.676; in test [9], 0.77; in test [10], -0.067. In addition, the composite z-score in test [11] was 0.684; in test [12] it was -0.233; in [13], -0.689; in test [15], 0.366; in test [16], 0.22; in test [17], 0.484. The composite z-score in [18] stood at 1.04; in [19], 1.53; in test [20], 0.9. For the same compound, the z-score is -0.419 (inactive) in test [2]; 0.14 (inactive) in [3]; -0.726 (inactive) in test [4]; -0.0537 (inactive) in test [6]; -0.679 (inactive) in test [14].
As for `O=C1[C@H]2[C@H]3[C@H](O)[C@H](O)CC(=NOC[C@@H](O)COCc4ccco4)[C@@H]3CC[C@H]2C(=O)N1C[C@@H]1CCCO1`, the composite z-score in test [1] is 1.37; in test [5] it was -0.239; in [7] it was -0.0732; in [8], 0.997; in test [9], 0.395; in test [10] it was -0.344. The composite z-score is 0.396 in [11]; -0.549 in [12]; -1.2 in [13]; 0.204 in test [15]; 1.24 in [16]; 1.14 in test [17]. The composite z-score in [18] turned out to be 1.49; in test [19], 1.51; in test [20] it was 1.22. The z-score in [2] is 0.715 (inactive); in test [3], 1.01 (inactive); in [4], 0.714 (inactive); in [6] it was 1.05 (inactive); in test [14], -0.134 (inactive).
On to `O=C(NN=C1C[C@@H](O)[C@@H](O)[C@@H]2[C@@H]3C(=O)N(C[C@@H]4CCCO4)C(=O)[C@@H]3CC[C@H]12)OCc1ccccc1`, for which the composite z-score in test [1] was -0.166; in test [5], 0.126; in test [7] it was 0.0061; in test [8] it was -0.284; in [9], -0.696; in test [10], -0.19. For the same compound, the composite z-score in [11] was 0.278; in test [12] it was 0.545; in test [13] it was 0.768; in test [15], -0.132; in test [16], -0.658; in test [17], -0.0485. The composite z-score in [18] is -0.281; in [19] it was -0.575; in test [20] it was 0.902. For the same compound, the z-score was 0.387 (inactive) in [2]; 0.499 (inactive) in test [3]; -0.186 (inactive) in [4]; 0.52 (inactive) in [6]; 0.0311 (inactive) in test [14].
For the compound `Cc1cc2c(nc1C)CCCN2CC(O)CN1CCCc2nc(C)c(C)cc21`, the composite z-score was 0.692 in [1]; 1.89 in test [5]; 0.256 in test [7]; 0.256 in [8]; 0.625 in [9]; -0.002 in [10]. In addition, the composite z-score in test [11] was found to be 0.264; in test [12], 0.125; in test [13] it was 0.258; in test [15] it was 0.92; in test [16], 0.388; in test [17], 0.36. In addition, the figures for the composite z-score in test [18], in test [19] and in test [20] were 0.552, 0.536 and 1.17, respectively. Further, the z-score in test [2] was 0.623 (inactive); in [3], 0.73 (inactive); in test [4] it was -0.238 (inactive); in [6] it was -0.605 (inactive); in test [14], -0.153 (inactive).
Turning to `CO[C@H]1COC(=O)[C@H](C)NC(=O)[C@@H](C)COC(=O)[C@H]2CCCN2C(=O)CC=C[C@H]1C`, the composite z-score is 1.08 in [1]; -0.412 in test [5]; -0.138 in test [7]; 0.542 in [8]; 0.358 in [9]; -0.0689 in test [10]. The composite z-score is -0.139 in [11]; -0.377 in [12]; -0.823 in test [13]; 0.764 in test [15]; 0.945 in test [16]; 0.627 in test [17]. Further, the figures for the composite z-score in test [18], in test [19] and in test [20] were 0.736, 1.55 and -0.252, respectively. Besides, the z-score in [2] was -0.282 (inactive); in test [3], -0.658 (inactive); in [4], -0.571 (inactive); in [6], 0.492 (inactive); in test [14] it was -0.447 (inactive).
For `CC(C)=CCCC(C)=CCON=C1C[C@@H](O)[C@@H](O)[C@@H]2[C@@H]3C(=O)N(C[C@@H]4CCCO4)C(=O)[C@@H]3CC[C@H]12`, the composite z-score was 1.56 in test [1]; 1.39 in [5]; -0.111 in test [7]; 0.987 in [8]; 1.08 in [9]; 0.122 in [10]. The composite z-score in test [11] is 0.346; in test [12] it was -0.257; in [13], -0.762; in test [15] it was 1.37; in test [16], 1.25; in [17], 1.29. Also, the composite z-score in test [18] is 1.39; in [19] it was 1.46; in test [20], 1. For the same compound, the z-score is 0.46 (inactive) in test [2]; 0.948 (inactive) in test [3]; 0.036 (inactive) in test [4]; 0.362 (inactive) in [6]; 0.91 (inactive) in [14].
As for `CCOC(=O)[C@H](CC(C)C)NC(=O)CCC1CC(OC(=O)NCCc2ccc(F)cc2)CC2(CCCC(COC(=O)NCC3CCCCC3)O2)O1` (stereo not given in full), the composite z-score in test [1] was 0.49; in test [5] it was 1.12; in test [7], -0.231; in test [8], 0.266; in [9], 0.291; in test [10] it was 0.0069. Also, the composite z-score in [11] was 0.0149; in test [12], -0.227; in test [13], -0.283; in test [15], 0.953; in test [16] it was 0.293; in test [17], 0.432. Besides, the composite z-score in [18] is 0.8; in test [19], 0.479; in test [20] it was -0.174. Moreover, the z-score in [2] is -0.808 (inactive); in test [3], 0.541 (inactive); in [4], 1.23 (inactive); in [6] it was -0.61 (inactive); in test [14] it was -0.152 (inactive).

These data come from PubChem BioAssay.
